Inconclusive results are not listed. Calls of active or inactive are those of the source. Rule for the calls: active = hit-call score of the fitted dose curve at least 0.9, where 1 is the maximum; inconclusive = response in the unintended direction; inactive = score below 0.9.
Assay: STM_H9_OrnCyssISnorm_ratio: Stemina devTOX quickPredict H9 human embryonic stem cell (hESC)-based Assay for Ornithine (ORN):Cystine (CYSS) Ratio (AID 2283714)
Description: STM_H9_secretome utilizes undifferentiated H9 cells to measure relative changes in two metabolites, ornithine (ORN) and cystine (CYSS) in the secretome, targeting a critical drop in the ORN/CYSS ratio as a biomarker for developmental toxicity.STM_H9_OrnCyssISnorm_ratio is one of 10 components calculated in the STM_H9_secretome assay. It is the ratio value of OrnISnorm_perc to CyssISnorm_perc.Data from the assay component STM_H9_OrnCyssISnorm_ratio was analyzed at the assay endpoint STM_H9_OrnCyssISnorm_ratio in the positive analysis fitting direction relative to DMSO as the negative control and baseline of activity. Using a type of binding reporter, gain or loss-of-signal activity can be used to understand relative metabolite change.
H9 hESCs maintained in a pluripotent state were exposed to test compound for 72h with chemical replenishment with media replacement every 24h. Cell-conditioned media from the final 24-h treatment period was collected for analysis of the targeted biomarker, and cell viability of the corresponding cell layer was assessed. The chemical library was tested in blinded fashion. Each test plate included 1uM Methotrexate (MTX; Selleck Chemicals, Houston, Texas) as a positive reference, 5 nM MTX as a negative reference, 0.1% DMSO as the neutral (vehicle) control, and sample-level media blanks.H9 cell-conditioned media from the final 24-h treatment period was collected for analysis of the targeted biomarker and cell viability was measured from the corresponding cell layer. Cell viability was measured using the CellTiter-Fluor assay (Promega, Madison, Wisconsin) based on proteolytic cleavage of a substrate to fluorescent signal proportional to the number of living cells. The cell viability Relative Fluorescence Unit (RFU) was background corrected and normalized to mean RFU of the neutral control (0.1% DMSO). The collected H9-cell-conditioned media samples were processed for targeted biomarker analysis as described (Palmer et al., 2013). Briefly, spent media samples were deproteinized (40% acetonitrile) and processed for UPLC-HRMS. Data acquisition was performed using 4 separate UPLC-HRMS systems, consisting of an Agilent 1290 Infinity LC system (Agilent Technologies) interfaced with an Agilent high-resolution mass spectrometer (models G6520A, G6520B, G6530A, and G6224A). A Waters Acquity UPLC BEH Amide column (2.1mm x 50mm, 1.7lm particle size; Waters, Milford, Massachusetts) maintained at 40C was applied for separation of metabolites using a 6.5min solvent gradient with 0.1% formic acid in water and 0.1% formic acid in acetonitrile (1.0ml/min flow rate). Data were acquired using MassHunter Acquisition software (version B 04.00, Agilent Technologies). The extracted ion chromatogram (EIC) areas for ORN, CYSS, and their respective spike-in C13-standards were determined using the Agilent MassHunter Quantitative Analysis software, version B.05.00 or newer (Agilent Technologies), and data were normalized as described in Palmer et al. (2017).

SMILES	AC50	outcome
C[C@@H]1C[C@@H]([C@H](O)CC2CC(=O)NC(=O)C2)C(=O)[C@@H](C)C1	2.9 µM (active)	
O=C(Nc1ccc2[nH]ccc2c1)c1cc2cc(F)ccc2n1Cc1cccc(F)c1	1.28 µM (active)	
ClC1(Cl)C2(Cl)C3(Cl)C4(Cl)C(Cl)(Cl)C5(Cl)C3(Cl)C1(Cl)C5(Cl)C24Cl (stereo unspecified)	0.346 µM (active)	
CCN1CCC2(CC1)COc1cc3c(cc12)N(C(=O)c1ccc(-c2ccc(-c4nnc(C)o4)cc2C)cc1)CC3	7.61 µM (active)	
CC12CC1(C)C(=O)N(c1cc(Cl)cc(Cl)c1)C2=O (stereo unspecified)	50 µM (active)	
CC(C)(c1ccc(OCC2CO2)cc1)c1ccc(OCC2CO2)cc1 (stereo unspecified)		inactive
ClCC(Cl)CCl		inactive
CC(=O)[O][Hg][c]1ccccc1	0.311 µM (active)	
O=[N+]([O-])c1ccc(O)c([N+](=O)[O-])c1		inactive
C=C(C)C(=O)[O][Sn]([CH2]CCC)([CH2]CCC)[CH2]CCC	0.441 µM (active)	
CC(C)(C)c1cc(O)ccc1O		inactive

— PubChem BioAssay (EPA / NIEHS)
